G9a block: G9a (human) methyltransferase inhibition; Q96KQ7; G9a H3K9 monomethylation, AlphaScreen, 2 h; Potency, µM (titrated, usually from 102 µM), most hits filed as inhibitors; 350,000 compounds, 8.8% hits; note: nearly all actives have a fitted effect of over 75% in size
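AlphaScreen read-out: biotin-H3K9 peptide (500 nM) methylation by 20 nM enzyme with 20 uM SAM, 2 h at room temperature after 15 min compound preincubation; anti-monomethyl H3K9 antibody plus donor/acceptor beads, 10 min dark.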
HP1b binding inh: inhibitors of HP1-beta chromodomain binding to methylated histone tails; P83916; Potency, µM (top dose mostly 114 µM), usual class: inhibitors; 390,000 compounds, 0.56% hits; AlphaScreen HP1-beta / biotin-H3K9me3 peptide binding; note: nearly all actives have a fitted effect of over 70% in size
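HP1-beta protein (50 nM final) preincubated 30 min at room temperature with biotinylated H3(1-18)K9me3 peptide (50 nM) in PBS pH 7.4, 0.01% Tween-20, then compound added for 30 min. AlphaScreen streptavidin donor/nickel chelate acceptor beads (10 ug/mL final), 30 min dark, luminescence read.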
BAZ2B block: blocks human BAZ2B; Q9UIF8; AlphaScreen BAZ2B-H3K14Ac peptide displacement; Potency, µM (titrated, usually from 114 µM), actives largely listed as inhibitors; 360,000 compounds, 4.4% hits; AID 504333; note: nearly all actives have a fitted effect of over 60% in size
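BAZ2B 50 nM plus b-H3(5-23)K14Ac 50 nM, PBS pH 7.4/0.01% Tween-20, 30 min RT; compound added (max 110 uM), 30 min RT; streptavidin donor/Ni-chelate acceptor beads 10 ug/mL final, 20 min dark; AlphaScreen read.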
JMJD2A Tudor inh: blocks the human JMJD2A Tudor domain; O75164; AlphaScreen JMJD2A-Tudor / H3K4me3 peptide binding; Potency, µM (series often up to 114 µM), hits mostly inhibitors; 390,000 compounds, 4.4% hits; AID 504339; note: nearly all actives have a fitted effect of over 50% in size
Target sequence (O75164 whole entry, looked up, the tested form may be a part): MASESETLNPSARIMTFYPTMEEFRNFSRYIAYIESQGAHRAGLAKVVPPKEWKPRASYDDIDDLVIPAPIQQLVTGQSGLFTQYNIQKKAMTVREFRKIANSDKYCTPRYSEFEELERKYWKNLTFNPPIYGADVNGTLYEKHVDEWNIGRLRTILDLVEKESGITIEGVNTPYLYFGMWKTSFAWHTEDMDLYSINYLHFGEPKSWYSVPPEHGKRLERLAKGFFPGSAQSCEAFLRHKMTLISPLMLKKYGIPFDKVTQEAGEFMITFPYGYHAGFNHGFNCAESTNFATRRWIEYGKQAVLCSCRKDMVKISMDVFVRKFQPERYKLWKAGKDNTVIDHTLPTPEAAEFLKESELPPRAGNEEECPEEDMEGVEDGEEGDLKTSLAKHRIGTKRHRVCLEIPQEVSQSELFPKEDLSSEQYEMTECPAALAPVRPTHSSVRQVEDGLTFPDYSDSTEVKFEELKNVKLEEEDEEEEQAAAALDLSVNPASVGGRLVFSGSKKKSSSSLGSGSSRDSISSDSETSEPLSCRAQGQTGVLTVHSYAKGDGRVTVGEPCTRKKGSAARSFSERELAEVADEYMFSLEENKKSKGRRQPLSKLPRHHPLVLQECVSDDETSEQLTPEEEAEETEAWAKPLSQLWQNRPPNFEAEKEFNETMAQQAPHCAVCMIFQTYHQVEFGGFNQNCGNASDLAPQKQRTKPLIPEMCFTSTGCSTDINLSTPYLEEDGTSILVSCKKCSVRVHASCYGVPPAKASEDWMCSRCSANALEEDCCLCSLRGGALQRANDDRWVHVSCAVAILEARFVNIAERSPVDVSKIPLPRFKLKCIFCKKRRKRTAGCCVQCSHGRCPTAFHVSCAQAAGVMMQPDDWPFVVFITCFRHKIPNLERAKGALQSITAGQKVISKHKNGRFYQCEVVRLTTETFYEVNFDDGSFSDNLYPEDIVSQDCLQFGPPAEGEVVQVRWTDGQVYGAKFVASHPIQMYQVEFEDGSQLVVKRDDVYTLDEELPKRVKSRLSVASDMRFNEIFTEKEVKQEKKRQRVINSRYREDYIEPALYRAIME
Sfp inh: blocks B. subtilis Sfp PPTase activity; AID 1490; Q9F4F7; 310,000 compounds, 3.5% hits; Potency, µM, hits mostly inhibitors; Biochemical Sfp PPTase activity, qHTS;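 note: the enzyme is Sfp with the accession as filed and its product quenches rhodamine fluorescence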
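Fluorescence-quenching assay with 15 nM Sfp, 5 uM rhodamine-CoA and 12.5 uM BHQ-2-labelled ybbR peptide in pH 7.6 Hepes/MgCl2 buffer. Enzyme was pre-incubated with compound for 15 min at room temperature. Rate was taken from the 30-min fluorescence change (525/598 nm).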
PLK1 PBD block: blocks phosphopeptide binding to human PLK1 polo-box domain | P53350 | Plk1 PBD binding of FITC phosphopeptide, fluorescence polarization | Potency, µM, hits mostly inhibitors | 360,000 compounds, 2.8% hits | AID 720504; note: series mostly up to about 57 µM; nearly all actives have a fitted effect of over 65% in size
Numbers stand for hits; . = inactive; ? = inconclusive; / = not tested or not shown; [ ] = remark or other dose. Sampled rows, rich in hits. Any-hit rate of the full collection: about 12%. Calls come from the whole dose curve; as a rule, active = well fitted curve in the direction sought with a large enough effect; inconclusive = small, poorly fitted or top-dose-only effect, or another doubt; inactive = no such curve, though single readings can be large; an effect the other way counts as inactive or inconclusive.

SMILES | G9a block | HP1b binding inh | BAZ2B block | JMJD2A Tudor inh | Sfp inh | PLK1 PBD block
O=C1C=C(/C=C/c2ccccc2)C[C@@H](c2ccc3c(c2)OCO3)C1 | .[2.33 µM] | . | ? | ? | / | .
CCOc1cc(CNCCO)ccc1OCC(=O)NC(C)(C)C | . | . | ? | .[11.4 µM] | . | 24µM
O=C(O)CCCNC(=O)c1cncc(Br)c1 | . | . | . | . | . | .
CCOC(=O)CNC(=O)CSc1ncnc2c1cnn2-c1ccc(Cl)cc1 | . | . | / | ? | . | 23.8µM
Cc1ccc(CNC(=O)CCC2CCCN(Cc3cc4ccccc4o3)C2)o1 (stereo unspecified) | ? | . | . | ? | . | .
CCc1ccc(CNC(=O)c2cc3c(s2)-c2ccccc2OC3)cc1 | . | . | . | . | / | /
COc1ccc(S(=O)(=O)NC2CC2)cc1C(=O)N1CCOCC1 | . | ? | . | .[11.4 µM] | . | 7.5µM
CCc1ccc2oc(=O)cc(CN3CCN(Cc4ccccc4)CC3)c2c1 | 45µM | . | . | . | . | .
CCN(CC)CCNC(=O)c1sc2nc3n(c(=O)c2c1C)CCCCC3 | . | . | . | . | / | /
CN(C)c1ccc(O)c2c1CC1CC3C(N(C)C)C(=O)C(C(N)=O)=C(O)[C@@]3(O)C(=O)C1=C2O (stereo partly specified) | / | . | / | 8.9µM | / | .
COc1ccc(N2CCN(C(=O)CCCN3C(=O)c4cccc5cccc(c45)C3=O)CC2)cc1 | / | . | 39.8µM | ? | . | .
O=C(/C=C/c1cccc([N+](=O)[O-])c1)N1CCN(c2ccccc2F)CC1 | . | . | . | . | . | .
Cc1cc(C)c(NC(=O)c2cc3c(nc4sccn43)s2)c(C)c1 | 50µM | . | . | . | . | .
c1ccc(CNc2ccc3c(c2)ncn3C2CCCCC2)nc1 | 7.94µM | . | 20µM | 25.1µM | . | ?
CCN(CC)C(=O)Cn1cc(S(=O)(=O)CC(=O)Nc2ccccc2C)c2ccccc21 | / | . | / | . | / | .
Cn1nnnc1SCc1csc(Nc2ccccc2)n1 | ? | . | . | . | 50µM | .
O=C(COC(=O)c1ccc(O)cc1O)Nc1ncc(Cl)cc1Cl | .[2.33 µM] | . | . | . | / | .
O=C(Nc1ccc(Cl)cc1)c1cnn2c1NC(c1ccccc1)=CC2c1ccccc1 (stereo unspecified) | 10µM | . | . | ? | / | /
Cc1cc(C)c2c(=O)n(CC(=O)NCCCN3CCOCC3)sc2n1 | 1.3µM | 3.2µM | ? | 1.1µM | 1.3µM | 1.5µM
CC1Oc2ccccc2OC1(O)c1ccc2ccccc2n1 (stereo unspecified) | . | . | . | ? | . | .
CN(C)c1ccc(-c2nc(NCCc3cnc[nH]3)c3ccccc3n2)cc1 | .[0.501 µM] | / | / | / | . | /
CCCCCC=CCC=CCCCCCCCC(=O)OCC | .[12.7 µM] | / | / | / | . | /
CC(C)(CC(=O)O)CC(=O)N1CCN(c2cc(C(F)(F)F)nc3ccccc23)CC1 | .[12.7 µM] | . | . | . | . | .
CN(C)c1ccc(/C=C2/C=C(c3ccc4c(c3)CCCC4)OC2=O)cc1 | . | ? | ? | 2.5µM | . | .
COc1cc2c(C(=O)N3CCN(c4cccc(Cl)c4)CC3)cn(C)c(=O)c2cc1OC | . | . | . | . | . | .
SMILES | G9a block | HP1b binding inh | BAZ2B block | JMJD2A Tudor inh | Sfp inh | PLK1 PBD block
Cc1ccn2c(NC3CCCCC3)c(-c3ccc(C)o3)nc2c1 | / | . | / | ? | / | /
Brc1cccc(OCCN2CCc3ccccc3C2)c1 | / | . | . | . | . | .
Cc1sc2nc3c4ccccc4c(NCc4ccco4)nn3c(=O)c2c1C | . | . | . | . | 18µM | .
COc1ccc(O)c(/C=N/NC(=S)Nc2cccnc2)c1 | ? | . | / | 25µM | . | .
CCn1c(-c2ccc(C(C)(C)C)cc2)n[nH]c1=S | 0.56µM | . | . | 45µM | . | .
COC(=O)[C@@]12C[C@@H](CC(=O)NCCC(C)C)C(=O)N(Cc3ccccc3)C1=CCC(C)(C)C2 | / | / | / | / | / | .
CC(=O)N1CCCc2cc(S(=O)(=O)N3CCN(c4ccccc4F)CC3)ccc21 | . | . | . | . | / | /
COc1ccc2[nH]c(C)c(CCNc3ccc(C(F)(F)F)cc3[N+](=O)[O-])c2c1 | 11µM | ? | 28µM | 22µM | . | .
COC(=O)C1C(O)=C(C(C)=Nc2cccc3ccccc23)C(=O)CC1(C)C (stereo unspecified) | . | . | . | 79µM | . | .
O=C(Nc1cc(Cl)ccc1-n1cncn1)c1ccc([N+](=O)[O-])o1 | 50.1µM | . | . | . | / | .
COC(=O)[C@@H]1C[C@H]2CC[C@H](O)C[C@H]2N1Cc1c(F)cccc1Cl | / | / | / | / | . | /
COc1ccccc1NC(=O)CCC(=O)Nc1cc(OC)c(NC(=O)c2cccs2)cc1OC | . | . | . | 79µM | . | 27µM
OC[C@H]1O[C@@](CO)(O[C@H]2O[C@H](CO)[C@@H](O)[C@H](O)[C@H]2O)[C@@H](O[C@H]2O[C@H](CO)[C@@H](O)[C@H](O)[C@H]2O)[C@@H]1O | / | . | / | . | / | .
Cc1ccc(S(=O)(=O)N2CCN(C(=O)CCc3c[nH]c4ccccc34)CC2)cc1 | . | . | . | . | / | .
O=C(Nc1cccc([N+](=O)[O-])c1)c1cc2ccccc2cc1O | ? | . | 50µM | .[11.4 µM] | . | ?
COc1ccc(-n2c(Cc3cccn3C)nnc2SCC(=O)Nc2cccc(C)c2C)cc1 | 45µM | . | ? | ? | . | .
CNc1ccccc(-c2ccc3cc4c(cc3n2)OCO4)c1=O | . | . | . | . | ? | .
CCCCNC(=O)c1nc(C2CCN(S(=O)(=O)c3ccc(F)c(F)c3)CC2)oc1-c1ccccc1 | / | / | / | / | / | .
C/C(=N\N1CCN(C2c3ccccc3-c3ccccc32)CC1)c1ccncc1 | .[0.501 µM] | ? | ? | ? | . | .
COc1ccc(N2CC(C(=O)Nc3nnc(SCC(=O)NCC4CCCO4)s3)CC2=O)cc1 (stereo unspecified) | / | . | / | 35µM | / | 30µM
Cc1c(C#N)c(O)n(CCO)c(=O)c1N=Nc1ccc(S(N)(=O)=O)cc1 | . | . | 79.4µM | . | . | .
CC1(C)Cc2c(c(N3CCCC3)nc3sc(C(=O)Nc4ccccc4)c(N)c23)CO1 | ? | . | . | . | . | .
CCc1ccc(OCC(=O)N/N=C/c2cc([N+](=O)[O-])ccc2N2CCOCC2)cc1 | . | . | . | . | . | .
COCCNC(=O)CNC(c1ccccc1)c1ccccc1 | 45µM | / | 56µM | / | 45µM | /
COc1cccc2cc(C(=O)N3CCN(C45CC6CC(CC(C6)C4)C5)CC3)c(=O)oc12 | ? | . | . | .[11.4 µM] | . | 27µM
Cc1ccc(C)c(CN2C(=O)c3ccccc3S(=O)c3ccc(C(=O)NCCc4ccc(Cl)cc4)cc32)c1 (stereo unspecified) | . | . | . | . | / | /

High-throughput results (PubChem BioAssay)
